tim10-1 inh – growth inhibitors of tim10-1 mutant yeast, primary screen, luminescence, uHTS. S. cerevisiae tim10-1 ts strain growth, BacTiter-Glo, 24 h. inhibition, % at 20 µM. actives 2.2% (n = 330,000). AID 463190, 2010;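 active = inhibition of at least 40%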;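 note: mutant grown at 25 °C; 0% = DMSO wells with yeast and 100% = wells holding no yeast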
MPTP block – mitochondrial permeability transition pore inhibitors, primary screen, biochemical, isolated mouse mitochondria, absorbance. AID 602449, 2012. actives 1.4% (n = 360,000). inhibition, % at 10 µM. Ca2+ swelling absorbance, 30 min;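 active = inhibition of 50% or more, scaled per plate between neutral and stimulator controls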;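 note: 0% = DMSO wells given calcium and 100% = 1 mM EGTA wells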
TIM10 inh – growth inhibitors of isogenic TIM10 control yeast, primary screen, counter-screen for tim10-1 yeast inhibitor project, luminescence, uHTS. S. cerevisiae TIM10 strain growth, BacTiter-Glo luminescence, 24 h. AID 463195, 2010. inhibition, % at 10 µM. actives 1.4% (n = 330,000);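 active = inhibition of 40% or more at the single tested concentration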;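 note: wild-type TIM10 isogenic control strain grown at permissive 25 °C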
Mdm2 MdmX PPI – inhibitors of human Mdm2-MdmX association, primary screen, cell-based, luminescence, split luciferase, SaOS-2, uHTS; Protein Mdm4 (Homo sapiens) + E3 ubiquitin-protein ligase Mdm2 (Homo sapiens), …; SaOS-2 split-luciferase Mdm2/MdmX complementation; inhibition, % at 8 µM; actives 3% (n = 330,000); AID 485346, 2010;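 active = inhibition of at least 50% at 8 µM in the primary screen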
Target sequence (O15151 whole entry, looked up): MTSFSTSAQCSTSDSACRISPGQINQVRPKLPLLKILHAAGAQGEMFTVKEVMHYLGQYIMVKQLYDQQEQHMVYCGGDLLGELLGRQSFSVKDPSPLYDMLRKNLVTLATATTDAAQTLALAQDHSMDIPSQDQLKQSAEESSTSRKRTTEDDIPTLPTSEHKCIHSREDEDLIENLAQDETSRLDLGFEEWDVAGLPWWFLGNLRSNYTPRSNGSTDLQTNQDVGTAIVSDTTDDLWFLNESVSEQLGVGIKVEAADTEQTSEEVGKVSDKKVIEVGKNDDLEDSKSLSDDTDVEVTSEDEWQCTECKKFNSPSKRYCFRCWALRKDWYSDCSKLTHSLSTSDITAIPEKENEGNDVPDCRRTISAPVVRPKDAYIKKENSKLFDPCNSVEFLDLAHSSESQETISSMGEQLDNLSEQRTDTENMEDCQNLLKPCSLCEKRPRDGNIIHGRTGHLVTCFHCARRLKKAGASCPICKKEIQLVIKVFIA
Target sequence (Q00987 whole entry, looked up): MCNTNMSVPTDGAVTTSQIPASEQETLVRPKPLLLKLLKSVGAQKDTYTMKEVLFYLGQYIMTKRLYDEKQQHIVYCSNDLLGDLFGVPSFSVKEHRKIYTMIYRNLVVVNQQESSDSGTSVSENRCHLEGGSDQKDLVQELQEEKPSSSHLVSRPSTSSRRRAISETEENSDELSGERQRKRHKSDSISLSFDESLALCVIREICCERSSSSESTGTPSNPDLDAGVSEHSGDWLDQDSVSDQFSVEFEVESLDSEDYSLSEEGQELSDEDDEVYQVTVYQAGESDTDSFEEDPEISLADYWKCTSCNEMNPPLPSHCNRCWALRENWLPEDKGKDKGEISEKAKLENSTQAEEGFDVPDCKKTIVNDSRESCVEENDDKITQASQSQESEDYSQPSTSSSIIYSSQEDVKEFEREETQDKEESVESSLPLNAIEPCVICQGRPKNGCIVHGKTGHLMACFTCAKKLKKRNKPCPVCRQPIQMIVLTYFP
tim23-1 inh – growth inhibitors of tim23-1 mutant yeast, primary screen, luminescence, uHTS. S. cerevisiae tim23-1 growth, BacTiter-Glo luminescence, 24 h. inhibition, % at 20 µM. actives 1.3% (n = 330,000). AID 463212, 2010;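 active = growth inhibition of the mutant yeast at or above 50%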;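 note: temperature-sensitive mutant grown at 25 °C; plate controls were DMSO-treated mutant yeast for no effect and medium wells lacking yeast for full effect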
Rh123 counter – fluorescence retest of MPTP screen hits in isolated mitochondria, single concentration. shares compounds with MPTP block. actives 78% (n = 5,000). inhibition, % at 10 µM. AID 624504, 2012. membrane potential, Rhodamine 123 fluorescence; in the data active = inhibition above about 22%;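 note: 0% = DMSO vehicle and 100% = positive control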
MPTP swell DR – mitochondrial permeability transition pore inhibitors, dose response, biochemical, absorbance, uHTS hits. isolated mitochondria swelling. actives 58% (n = 780). shares compounds with MPTP block. IC50, µM; in the data active = IC50 below about 20 µM
MPTP counter DR – fluorescent counter-screen in isolated mitochondria, dose response, counter-screen for MPTP inhibitor project, biochemical, fluorescence, uHTS hits; actives 49% (n = 780); shares compounds with MPTP block; isolated mitochondria counterscreen, fluorescence read-out; IC50, µM; in the data active = IC50 below about 80 µM
* = called active by the depositor; i = inactive; · = not tested or not shown. An excerpt weighted towards active compounds, which were near 6.3% of everything screened.

SMILES	tim10-1 inh	MPTP block	TIM10 inh	Mdm2 MdmX PPI	tim23-1 inh	Rh123 counter	others
O=[N+]([O-])c1c(O)c(Cl)cc(Cl)c1Cl (tested in a mixture with another compound)	·	77.7*	·	·	·	86.4*
CC(C)NC1(C#N)CCN(Cc2ccccc2)CC1	·	-0.6	·	·	·	·
N#CC1=C(N)SC(N)=C(C#N)C1c1ccoc1	13.3	·	-1.0	13.2	14.1	·
COC(=O)c1ccc(NC(=O)Nc2ccc(F)c(Cl)c2)cc1	9.8	91.2*	-8.3	37.0	13.9	83.2*
O=C1NC(=Nc2ccc(Cl)cc2)/C(=C/c2ccco2)S1	16.3	78.6*	-1.6	1.5	-7.6	56.4*
Cc1ccc(-c2csc3nc[nH]c(=O)c23)cc1	30.0	0.2	15.4	-6.4	5.0	·
CC(=O)Nc1ccc(S(=O)(=O)Nc2cccc(-c3nc4cc(C)ccc4o3)c2)cc1	27.0	95.7*	16.1	-1.8	14.7	74.3*
C[C@H](CO)N1C[C@H](C)[C@@H](CN(C)C(=O)Nc2ccccc2)Oc2ncc(-c3ccc(C#N)cc3)cc2C1=O	·	-0.7	·	·	·	·
CC(C)C[C@H]1CN([C@@H](Cc2ccc(O)cc2)CN2CCC[C@H]2CN2C(=O)C(=O)NC[C@@H]2Cc2ccccc2)C(=O)C(=O)N1CC1CCCCCC1	·	-5.0	·	·	·	·
Cc1ccc(CCNc2ncnc(Cl)c2N)cc1	·	100.6*	·	·	·	108.2*
O=C(/C=C/c1c(F)cccc1Cl)NCc1ccco1	4.4	-0.7	8.9	-1.4	23.0	·
CN(Cc1ccccc1)Cc1ccccc1C(O)c1ccccc1 (configuration not stated)	·	0.5	·	·	·	·
CCOC(=O)c1ccc(-c2ccc(N3C(c4cccc(OC)c4)=Cc4ccc(F)cc4C3CC(C)=O)cc2)cc1F (configuration not stated)	·	1.2	·	·	·	·
CN(C)CCNC(=O)c1ccc(Sc2ccc(Br)cc2)c([N+](=O)[O-])c1	17.0	101.9*	1.8	24.7	9.6	-8.5	MPTP swell DR=5.77*;MPTP counter DR=>80
Cn1c(/C(C#N)=C(\O)c2cccc(F)c2)nc2ccccc21	-4.3	0.1	-3.8	-2.8	9.1	·
Cc1nc(N)nc(N)c1/C=C/C(C)(C)c1ccc(Cl)cc1	·	96.6*	·	·	·	91.3*
COc1ccc(Cl)cc1NC(=O)c1ccco1	12.5	79.8*	10.6	4.3	12.5	0.8	MPTP swell DR=i;MPTP counter DR=>80
N#Cc1ccc(S(=O)(=O)N2CCCCC2c2cc(C(=O)Nc3cccc4c3CCCC4)no2)cc1 (configuration not stated)	·	0.5	·	·	·	·
Cc1cccc(C(=O)N2CCc3cc(-c4csc(NC(=O)CN5CCCC5)n4)ccc32)c1	22.7	86.5*	6.5	39.9	21.7	4.5	MPTP swell DR=i;MPTP counter DR=37.3*
O=C1NC[C@@H](CCCCN2C[C@H](Cc3ccccc3)N(CC3CCCCC3)C(=O)C2=O)N(CCc2ccccc2)C1=O	·	0.0	·	·	·	·
Nc1ccn(CCCNC2CCN(Cc3ccccc3)CC2)c(=O)n1	·	-0.2	·	·	·	·
C(=C\c1nccc2c1[nH]c1ccccc12)/c1ccccc1	5.7	6.7	33.7	32.0	38.2	·
O=C(Nc1nc2c(s1)CCCC2)c1nn(Cc2ccccc2)c(=O)c2ccccc12	8.0	59.0*	17.0	22.5	-7.2	-5.3	MPTP swell DR=>100;MPTP counter DR=>80
Cc1ccccc1-c1nc(CN2CCC(C(=O)NCCCN3CCCC3)CC2)c(C)o1	11.5	-4.7	-5.6	44.0	-16.4	·
CCNC(=S)N/N=C(\C)c1cc2ccccc2o1	19.2	-0.2	2.1	-15.8	21.8	·
SMILES	tim10-1 inh	MPTP block	TIM10 inh	Mdm2 MdmX PPI	tim23-1 inh	Rh123 counter	others
COc1ccc(-c2ccc3nncn3c2)cn1	·	0.4	·	·	·	·
CC(C)COc1ccc(S(=O)(=O)NNC(=O)c2cc3ccccc3o2)cc1	38.8	60.3*	24.6	0.6	39.9	49.9*
O=S(=O)(c1ccc(-c2csc(Nc3ccc(F)cc3)n2)cc1)N1CCCC1	22.0	84.4*	2.7	-9.5	9.1	69.4*
Oc1ccc(C[C@@H]2CNCCN2CCc2cccc3ccccc23)cc1	2.4	84.0*	9.2	47.8	18.1	-14.1	MPTP swell DR=14.5*;MPTP counter DR=>80
CCOC(=O)c1cc(NC(=O)Nc2ccc(Br)cc2)c(C)nc1C	38.9	73.8*	29.2	7.9	31.2	69.8*
O=[N+]([O-])c1cccc(/C=N\N=C2c3ccccc3-c3ccccc32)c1O	22.5	103.7*	21.9	-6.8	23.7	6.7
Cc1ccnc(SCCn2c(N3CCCCC3)nc3c2c(=O)n(C)c(=O)n3C)n1	36.2	-2.8	5.4	-13.8	24.3	·
CC(C)CC(=O)NC(c1ccccc1Cl)c1c(O)ccc2ccccc12 (configuration not stated)	2.7	76.3*	-2.9	20.8	16.4	85.5*
Cc1nc2ccccc2n1C(C)c1nc2ccccc2n1CC(=O)c1ccc(OC(F)(F)F)cc1 (configuration not stated)	·	3.0	·	·	·	·
COc1ccc(CNC(=O)Nc2ccc(OC)cc2)cc1	-4.7	0.3	-3.2	10.2	-3.7	·
CCCN(CC(=O)Nc1ccccc1OC)C(=O)CN1C(=O)NC(C)(C)C1=O	·	-0.7	·	·	·	·
CCOC(=O)c1ccc(NC(=O)Oc2cc(C)c(Cl)cc2C(C)C)cc1	17.4	63.9*	-7.3	14.3	20.2	68.6*
COc1ccc(CNC(=O)c2cc3c(C)nc4ccccc4c3o2)c(OC)c1	-5.6	73.4*	-3.1	32.2	5.3	96.2*
COc1ccc(-c2noc(CCC(=O)NCCCN3CCC(Cc4ccccc4)CC3)n2)cc1	10.8	62.8*	18.7	42.6	14.8	41.9*
COc1ccc(CCc2nnc(CCC(=O)N(C)Cc3ccnc4ccccc34)o2)cc1	22.4	79.4*	10.7	26.9	3.6	30.4*
COc1ccccc1NS(=O)(=O)c1cccc(NC(=O)c2[nH]c(C)c(C(C)=O)c2C)c1	8.4	65.8*	9.9	21.6	13.0	63.8*
Cc1ccc(-c2nnc(SCC(=O)N(C)C)nc2-c2ccc(C)cc2)cc1	4.2	72.7*	13.6	19.4	31.3	-0.7	MPTP swell DR=17.4*;MPTP counter DR=>80
Cc1ccc(C(=O)NC(=C(Cl)Cl)S(=O)(=O)c2ccccc2)cc1	30.2	-0.1	28.2	10.8	36.2	·
O=C(Nc1ccc2c(c1)OCO2)N1CCCC1	25.7	82.5*	10.1	-4.9	24.4	85.3*
CN(CCOc1ccc(Cl)cc1)C(=O)c1cccc(S(=O)(=O)N2CCN(c3ccc(F)cc3)CC2)c1	·	57.9*	·	·	·	90.2*
C/C(=N\Nc1cccc([N+](=O)[O-])c1)c1cc(F)ccc1O	25.2	85.4*	18.5	-49.1	18.1	65.4*
CCCNC(=S)N1CCN(c2nc(-c3ccc(C)cc3)cs2)CC1	13.3	99.0*	24.2	6.5	19.1	80.6*
CCN1CCN(S(=O)(=O)c2ccc(Cl)c(C(=O)N(C)Cc3ccc(C(C)(C)C)cc3)c2)CC1	·	0.1	·	·	·	·
